From PubChem
RORgamma inh – qHTS for inhibitors of ROR gamma transcriptional activity; Potency, µM (highest dose often 53.6 µM), for inactives: at the top dose activity change, negative = inhibition, usual class: inhibitors; 310,000 compounds, 5.4% hits; Drosophila S2 Gal4-RORgamma UAS-luciferase reporter, 20 h; Nuclear receptor ROR-gamma (Mus musculus), P51450; AID 2551, 2010; further: on the % scale 0 is the no-effect control and ±100 the full control effect; nearly all actives have a fitted effect of over 60% in size
Target sequence (P51450 whole entry, looked up, the tested form may be a part): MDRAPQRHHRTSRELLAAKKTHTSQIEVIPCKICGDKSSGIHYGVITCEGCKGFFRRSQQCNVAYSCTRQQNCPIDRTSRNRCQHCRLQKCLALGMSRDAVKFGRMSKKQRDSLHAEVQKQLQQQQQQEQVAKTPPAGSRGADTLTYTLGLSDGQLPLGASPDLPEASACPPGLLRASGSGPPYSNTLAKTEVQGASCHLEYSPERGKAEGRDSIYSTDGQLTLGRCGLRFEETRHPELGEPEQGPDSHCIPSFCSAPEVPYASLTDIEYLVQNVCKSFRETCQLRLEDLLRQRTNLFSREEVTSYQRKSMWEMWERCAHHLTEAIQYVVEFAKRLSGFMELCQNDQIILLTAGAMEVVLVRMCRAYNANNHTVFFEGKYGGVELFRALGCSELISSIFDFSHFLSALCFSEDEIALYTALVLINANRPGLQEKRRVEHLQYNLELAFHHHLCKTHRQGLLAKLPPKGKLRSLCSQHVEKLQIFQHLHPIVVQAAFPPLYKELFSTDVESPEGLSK
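Compounds are pin-transferred onto Drosophila Schneider cells expressing a copper-inducible Gal4–ROR gamma transactivation domain fusion. After 1 hr, copper sulfate is added to 700 uM final; luciferase is read 20 hr later.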
SW480 rereplic – A quantitative high throughput screen for small molecules that induce DNA re-replication in SW480 colon adenocarcinoma cells | SW480 DNA re-replication, Hoechst DNA content imaging, 48 h | 340,000 compounds, 1.8% hits | Potency, µM (top dose mostly 46.1 µM), for the others: at the highest dose re-replication activation, hits mostly activators; further: % of control where 0% means no effect; nearly all actives have a fitted effect of over 55% in size
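Compounds, transferred as 23 nL by pin tool, were incubated with cells for 48 hr; DNA content per nucleus was then quantified by Hoechst staining and fluorescence plate imaging.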
ELG1 repair inh – qHTS screen for small molecules that inhibit ELG1-dependent DNA repair in human embryonic kidney (HEK293T) cells expressing luciferase-tagged ELG1; HEK293T ELG1-luciferase reporter, luminescence, 16 h; DNA damage induced by 5-fluorouridine; Potency, µM (doses to about 46.1 µM), for inactives: at the top dose activity change, negative = inhibition, most hits filed as inhibitors; 330,000 compounds, 2.3% hits; AID 504467, 2011; further: on the % scale 0 is the no-effect control and ±100 the full control effect; nearly all actives have a fitted effect of over 55% in size
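HEK293T cells expressing luciferase-tagged ELG1 (2,000/well) received 5-Fluorouridine plus compound or DMSO for 16 hr at 37 °C. Luciferase was read by ONE-Glo luminescence after 30 min at room temperature.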
VP16 counter – VP16 counterscreen qHTS for inhibitors of ROR gamma transcriptional activity | Drosophila S2 Gal4-VP16 UAS-luciferase, luminescence, 20 h | Potency, µM (top dose mostly 53.6 µM), for inactives: at the highest dose activity, negative = inhibition, most hits filed as inhibitors | 310,000 compounds, 3.5% hits | AID 2546, 2010;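 further: Gal4-VP16 expression switched on by copper sulfate through the metallothionein promoter; on the % scale 0 is the no-effect control and ±100 the full control effect; nearly all actives have a fitted effect of over 50% in size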
MCF10A rereplic – A quantitative high throughput screen for small molecules that induce DNA re-replication in MCF 10a normal breast cells; MCF 10A DNA re-replication, Hoechst nuclear intensity, 48 h; Potency, µM (doses to about 46.1 µM), inactives show top-dose activity, positive = re-replication, usual class: activators; 350,000 compounds, 2.9% hits; further: % of control where 0% means no effect; nearly all actives have a fitted effect of over 50% in size
* marks the source's active call; other numbers are inactive results; ? = inconclusive; . = no result shown; [ ] = another dose, or the depositor's remark. Sampled rows, rich in hits. Any-hit rate of the full collection: about 10%. The call rests on the fitted dose curve; in most records, active means well fitted curve in the direction sought with a large enough effect; inconclusive means small, poorly fitted or top-dose-only effect, or another doubt; inactive means no such curve, though single readings can be large; an effect the other way counts as inactive or inconclusive. Potency means the concentration at half of the fitted maximal effect.

SMILES | RORgamma inh | SW480 rereplic | ELG1 repair inh | VP16 counter | MCF10A rereplic
Cc1c(CCC(=O)N2CCC[C@H]2C(=O)O)c(=O)oc2cc3oc4c(c3cc12)CCCC4 | 1.3µM* | -30% | ? | ? | -79%
CCOC(=O)C1CCN(C(=O)c2ccc(Cl)c(S(=O)(=O)N3CCOCC3)c2)CC1 | -5% | ? | -3% | -10% | 13µM*
Cc1cccc(N2C(=O)CC(Sc3nc(C)c4c(n3)CCCC4)C2=O)c1 (stereo unspecified) | 13% | 5.8µM* | 0% | 4% | 12%
CC(C)COC(=O)NCCOC(=O)Nc1cccc(Cl)c1 | ? | -4%[9.22 µM] | -1% | -12% | ?
O=c1[nH]c(SCc2ccccc2Cl)nc2c1CCC2 | -1% | -3% | 12% | -7% | 18%
CC(=O)c1cccc(NC(=O)/C=C/c2ccc([N+](=O)[O-])s2)c1 | 10µM* | 2.9µM* | ? | 4.5µM* | 3.7µM*
Cc1cc(C)c(NC(=O)C2CCN(C(=O)c3ccco3)CC2)c(C)c1 | -23% | -1% | 18% | -3% | -1%
Cc1ccc(NC(=S)NNC(=S)Nc2cccc(C(F)(F)F)c2)cc1 | -1% | 16% | -3% | -6% | 9%
CC1(C)CC(=O)C(C=Nc2ccccc2)=C(O)C1 | 32% | -4% | 4% | 5% | 2%
O=C(NCc1ccccc1Cl)C(=O)NCC1OCCCN1S(=O)(=O)c1cccs1 (stereo unspecified) | 27% | ? | 1% | -5% | ?
CCc1ccc(NC(=S)NC2CCN(Cc3ccccc3)CC2)cc1 | 10µM* | . | 4% | ? | 9%
O=C(Nc1ccc(Cl)cc1)c1cc(S(=O)(=O)N2CCOCC2)cs1 | 32% | -1% | 15µM* | 17% | 28%
CC(/C=N/Nc1nc(C)cc(C)n1)=C\c1ccc(C(C)C)cc1 | 11µM* | ? | 10% | ? | 20%
Cc1ccc(S(=O)(=O)NCCCCCC(=O)NCCc2ccccc2)cc1 | 8% | 0% | ? | 14% | 8%
CC(C)C[C@H](NC(=O)c1nc[nH]c1C(=O)NCC(=O)OCc1ccccc1)C(=O)OC(C)(C)C | 13µM* | 1% | -18% | ? | -14%
CN(C)c1ccc(/C=C(/C(=O)c2ccc(Cl)cc2Cl)n2cncn2)cc1 | 83% | 18µM* | ? | ? | ?
Cc1cccn2c(NCc3ccc4c(c3)OCO4)c(-c3ccc(O)cc3)nc12 | 27% | -2% | ? | -7% | ?
O=C(/C=C/c1ccc(Br)cc1)NC(=S)N1CCOCC1 | 0.71µM* | 5% | 4% | 0.4µM* | -10%
CCOCCSc1n[nH]c(=O)n1CCc1ccccc1 | -3% | -10% | 4% | -23% | -7%
O=C(CN1CCCC1=O)NC1C2CC3CC(C2)CC1C3 (stereo unspecified) | 0% | 2% | -1% | 1% | 1%
C=CCn1c(COc2ccc(Cl)cc2)nnc1SCC(=O)N/N=C/c1cccc(O)c1 | 22% | -6% | -22% | -11% | 7%
CN1CCc2c(sc(NC(=O)c3cc4cc([N+](=O)[O-])ccc4s3)c2C(N)=O)C1 | 5.6µM* | . | ? | 3.2µM* | .
COCCn1c(N)c(N(Cc2ccccc2)C(=O)c2ccc(-c3ccc(Cl)cc3)o2)c(=O)[nH]c1=O | . | 27% | ? | . | 3%
Cc1cc(Br)ccc1NC(=O)C1C2CCC(O2)C1C(=O)O (stereo unspecified) | 67% | 1% | 18% | 2% | 5%
CCOC(=O)C1(Cc2cccc(Cl)c2)CCCN(C(=O)c2cc(CC)on2)C1 (stereo unspecified) | 60% | -6% | ? | ? | 16%
SMILES | RORgamma inh | SW480 rereplic | ELG1 repair inh | VP16 counter | MCF10A rereplic
COc1ccc(-c2cc(=O)n(-c3nc4ccccc4[nH]3)[nH]2)cc1 | 8% | ? | ? | 5% | 18µM*
CCOC(=O)c1ccc(NC(=O)c2nc[nH]c2C(=O)N(CC)CC)cc1 | 11µM* | -5% | 19% | ? | 3%
CC(C)NC(=S)N1CCn2c(nc3ccccc32)C1 | 20% | -2% | -14% | ? | 0%
Cc1cccc(N2CCN(C(=S)Nc3ccc4nc(N5CCOCC5)cc(C)c4c3)CC2C)c1 (stereo unspecified) | ? | ? | 24% | ? | 12µM*
O=C(CCNC(=O)c1ccccc1)Nc1ccc(Cl)c(S(=O)(=O)N2CCCCC2)c1 | . | 7% | 16µM* | . | 10%
O=S(=O)(Nc1cccc2ccccc12)c1ccccc1 | 1% | ? | ? | -1% | ?
Cc1sc2ncnc(N3CCC(C(=O)Nc4ccc(OC(F)F)c(Cl)c4)CC3)c2c1C | . | 0% | 10µM* | . | ?
CCn1c(CN2CCCCC2)nc2cc(S(=O)(=O)N3CCCCC3)ccc21 | . | 14% | -2% | . | ?
CCN(Cc1nc2ccccc2c(=O)[nH]1)C(=O)c1cc2c(s1)CCCCC2 | . | 3% | -7% | . | ?
O=C(NCc1ccccc1F)c1ccncc1 | -6% | ? | 1% | -3% | -2%
O=C(Nc1ccccc1)c1cnc(-c2ccccc2)nc1-c1ccccc1 | -7% | 13µM* | ? | ? | ?
CC(C)CC(=O)NNC(=S)NCc1ccco1 | ? | -39% | -1% | -6% | -31%
COc1ccc(/C=C2\CC/C(=C\c3ccc(OC)c(OC)c3)C2=O)cc1OC | 2.2µM* | ? | ? | 16µM* | ?
O=C(O)CSCC(=O)Nc1ccc(-c2nc3ccccc3s2)cc1 | ? | 13% | ? | -22% | ?
COCCSc1ccccc1C(=O)NCc1cccnc1 | 26% | 30% | 5% | 2% | 3%
CC(=O)OCC1OC(n2c(Br)nc3c(=O)[nH]c(N)nc32)C(OC(C)=O)C1OC(C)=O (stereo unspecified) | -4% | . | . | -2% | .
COc1ccc(/C=N/Nc2cc(C)nc3ccc(Br)cc23)cc1 | 13µM* | 16µM* | ? | ? | 12µM*
C[C@@H]1CN(C(=O)c2cc(COc3cccc(C(F)(F)F)c3)on2)C[C@H](C)O1 | 35% | -8% | 15µM* | 4% | ?
CCOC(=O)CNc1oc(-c2ccccc2)nc1-c1ccccc1 | 6% | . | . | -14% | .
